Each structure is given as a SMILES string. The whole screen tested about 5,600 compounds, of which about 780 (14%) were called active. Roughly 3% stayed inconclusive and do not appear here.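 Rule for the calls: active = mean signal decrease across replicates above about 35% based on untreated-well scatter, with enough replicates individually passing (limit read from the data); inconclusive = no rule stated though some were filed; inactive = the rest.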 Not all results are given here.

A short description of this assay: NIH3T3 cell viability loss – cherry-pick, single point, cytotoxicity control for T. cruzi proliferation inhibitor project, confirmation (AID 651742).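 Note: 0% = median of neutral control wells and 100% = median of positive control wells.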 The conditions noted are these: NIH/3T3 viability, CellTiter-Glo ATP luminescence, 90 h; at 8.35 µM; active compounds read high. (ATP-based viability assays read luminescence as a measure of living cells.)
As to `C[C@H](CO)N1C[C@H](C)[C@H](CN(C)Cc2ccncc2)Oc2cc(-c3ccncc3)ccc2S1(=O)=O`, the cytotoxicity (signal decrease) was 19.9% (inactive).

On to `C[C@H]1CCCCO[C@H](CN(C)S(=O)(=O)c2ccc(Cl)cc2)[C@@H](C)CN([C@@H](C)CO)C(=O)c2cc(NC(=O)Nc3ccc4c(c3)OCO4)ccc2O1`, for which the cytotoxicity (signal decrease) was 6.45% (inactive).

Take `C[C@@H]1CN([C@H](C)CO)S(=O)(=O)c2ccc(-c3cccc(C#N)c3)cc2O[C@@H]1CN(C)C(=O)Nc1ccccc1F`: the cytotoxicity (signal decrease) is 45.7% (active).

In the case of `O=S(=O)(c1ccc(F)cc1)N1CCCCN2[C@H](C1)[C@H](c1ccc(C3=CCCCC3)cc1)[C@@H]2CO`, the cytotoxicity (signal decrease) is 12.6% (inactive).

As for `C[C@@H]1CCCCO[C@@H](CN(C)Cc2ccc3c(c2)OCO3)[C@@H](C)CN([C@@H](C)CO)C(=O)c2cc(NC(=O)Nc3ccccc3)ccc2O1`, the cytotoxicity (signal decrease) is 6.98% (inactive).

Turning to `Cc1ccc(S(=O)(=O)N2C[C@@H](O)COC[C@@H]3O[C@H](CC(=O)NCc4ccc(Cl)c(Cl)c4)CC[C@H]32)cc1`, the cytotoxicity (signal decrease) is 3.54% (inactive).

For the molecule `C[C@@H]1CN([C@@H](C)CO)S(=O)(=O)c2ccc(C#Cc3ccc(F)cc3)cc2O[C@H]1CN(C)C(=O)c1ccccn1`, the cytotoxicity (signal decrease) was 30% (inactive).

Regarding `CN(C)C(=O)c1ccc(-c2ccc([C@H]3[C@@H](CO)N4CCCCN(CC5CC5)C[C@H]34)cc2)cc1`, the cytotoxicity (signal decrease) is -1.46% (inactive).

On to `O=C(CN1CCOCC1)N1CCCCN2[C@@H](CO)[C@H](c3ccc(/C=C/c4ccccc4)cc3)[C@@H]2C1`, for which the cytotoxicity (signal decrease) is 32.3% (inactive).

With `CC(C)NC(=O)N1[C@H](C#N)[C@H](c2ccc(C#CC3CCCCC3)cc2)[C@H]1CO`, the cytotoxicity (signal decrease) was -28% (inactive).

Regarding `COc1ccc(-c2ccc3c(c2)[C@@H]2[C@@H](CCN2C(=O)Cc2ccccn2)[C@H](CO)N3C)cc1`, the cytotoxicity (signal decrease) is 3.57% (inactive).

On to `COc1ccccc1C#Cc1ccc([C@@H]2[C@H](CO)N3CCCCN(C(=O)C4CC4)C[C@@H]23)cc1`, for which the cytotoxicity (signal decrease) was 17.7% (inactive).

With `CC(C)NC(=O)Nc1ccc2c(c1)C(=O)N([C@H](C)CO)C[C@H](C)[C@H](CN(C)C(=O)Nc1ccc(C(F)(F)F)cc1)OCCCC[C@@H](C)O2`, the cytotoxicity (signal decrease) is -9.66% (inactive).

Consider `CC(=O)N(C)C[C@@H]1[C@@H](c2ccc(-c3ccccc3F)cc2)[C@@H](CO)N1C(C)=O`, for which the cytotoxicity (signal decrease) is 0.445% (inactive).

Regarding `C[C@@H]1CN([C@H](C)CO)C(=O)c2cccc(NC(=O)c3cnccn3)c2O[C@@H]1CN(C)Cc1ccc(C(=O)Nc2ccccc2N)cc1`, the cytotoxicity (signal decrease) was 32.5% (inactive).

Consider `N#C[C@@H]1[C@H](c2ccc(C#Cc3cccc(F)c3)cc2)[C@@H](CO)N1C(=O)C1CCCC1`, for which the cytotoxicity (signal decrease) was -6.1% (inactive).

`Cc1ccc(S(=O)(=O)N(C)C[C@@H]2Oc3c(NC(=O)c4nc5ccccc5s4)cccc3C(=O)N([C@H](C)CO)C[C@@H]2C)cc1`: the cytotoxicity (signal decrease) was 23.6% (inactive).

Take `COc1ccc(NC(=O)N2CC[C@@H]3[C@@H](CO)N(C)c4ccc(-c5cccc(F)c5)cc4[C@@H]32)cc1`: the cytotoxicity (signal decrease) was 1.1% (inactive).

With `C[C@H]1CN([C@@H](C)CO)C(=O)c2cc(C#CC3CCCCC3)cnc2O[C@H]1CN(C)S(=O)(=O)c1ccccc1`, the cytotoxicity (signal decrease) is 4.57% (inactive).

`COCCNC[C@@H]1[C@H](c2ccccc2)[C@H](CO)N1c1nc(C)c(C)s1`: the cytotoxicity (signal decrease) was -17.4% (inactive).

Consider `C[C@@H]1CN([C@@H](C)CO)S(=O)(=O)c2ccc(C#CCC3CCCC3)cc2O[C@H]1CN(C)C(=O)CC1CC1`, for which the cytotoxicity (signal decrease) is 15% (inactive).

Turning to `C[C@@H]1CN([C@@H](C)CO)S(=O)(=O)c2ccc(C#Cc3ccc(F)cc3)cc2O[C@H]1CN(C)C(=O)NC1CCCC1`, the cytotoxicity (signal decrease) was 8.27% (inactive).

Take `O=C(C1CCC1)N1CCCCN2[C@H](CO)[C@H](c3ccc(-c4cccc(F)c4)cc3)[C@@H]2C1`: the cytotoxicity (signal decrease) is 30.8% (inactive).

On to `C[C@H]1CCCCO[C@H](CN(C)Cc2ccccc2)[C@@H](C)CN([C@@H](C)CO)C(=O)c2cc(NC(=O)NC3CCCCC3)ccc2O1`, for which the cytotoxicity (signal decrease) is 12.5% (inactive).

In the case of `OC[C@@H]1Nc2ccc(-c3cccc(F)c3)cc2[C@H]2[C@@H]1CCN2Cc1ccncc1`, the cytotoxicity (signal decrease) was 9.48% (inactive).

Consider `COc1cccc(S(=O)(=O)N2CCCCN3[C@H](CO)[C@H](c4ccc(C#CC5CC5)cc4)[C@H]3C2)c1`, for which the cytotoxicity (signal decrease) was 24.2% (inactive).

For `CCCN(C)C[C@H]1Oc2cc(C#CC3CCCC3)ccc2S(=O)(=O)N([C@H](C)CO)C[C@@H]1C`, the cytotoxicity (signal decrease) was 26.3% (inactive).

For the molecule `C[C@H]1CCCCO[C@@H](CN(C)C(=O)NC2CCCCC2)[C@@H](C)CN([C@@H](C)CO)C(=O)c2cc(NS(=O)(=O)c3ccc(Cl)cc3)ccc2O1`, the cytotoxicity (signal decrease) is -16.4% (inactive).

`N#C[C@H]1[C@@H](c2ccc(C3=CCCCC3)cc2)[C@@H](CO)N1C(=O)NC1CCCCC1`: the cytotoxicity (signal decrease) was 42.8% (active).

As to `CN1C(=O)c2cc(NC(=O)Nc3ccccc3F)ccc2OC[C@H]2O[C@H](CC(=O)NCc3ccc(-c4ccccc4)cc3)CC[C@H]21`, the cytotoxicity (signal decrease) was 8.3% (inactive).

On to `C[C@H](CO)N1C[C@H](C)[C@@H](CN(C)C(=O)Nc2ccnc(N3CCOCC3)c2)OCc2ccccc2-c2ccccc2C1=O`, for which the cytotoxicity (signal decrease) was 5.45% (inactive).

With `O=S(=O)(Cc1ccccc1)N1CCCCN2[C@@H](CO)[C@H](c3ccc(-c4cccnc4)cc3)[C@@H]2C1`, the cytotoxicity (signal decrease) is 5.7% (inactive).

Regarding `CC(C)CC#Cc1ccc2c(c1)O[C@H](CN(C)S(=O)(=O)c1cccc(F)c1)[C@@H](C)CN([C@@H](C)CO)S2(=O)=O`, the cytotoxicity (signal decrease) was 14.5% (inactive).

As to `Cc1ccc(-c2ccc([C@H]3[C@H](CO)N4CCCCN(Cc5cncnc5)C[C@@H]34)cc2)cc1`, the cytotoxicity (signal decrease) was 20% (inactive).

Regarding `CC(C)CC#Cc1ccc2c(c1)O[C@H](CN(C)C(=O)C1CC1)[C@@H](C)CN([C@@H](C)CO)S2(=O)=O`, the cytotoxicity (signal decrease) was 22.1% (inactive).

As to `C[C@@H]1CN([C@@H](C)CO)S(=O)(=O)c2ccc(C#Cc3ccccc3)cc2O[C@@H]1CN(C)C(=O)Nc1ccccc1`, the cytotoxicity (signal decrease) is 11.7% (inactive).

Regarding `C[C@@H]1CN([C@@H](C)CO)S(=O)(=O)c2ccc(/C=C/c3ccccc3)cc2O[C@H]1CN(C)Cc1ccccc1`, the cytotoxicity (signal decrease) is 21.8% (inactive).

Regarding `C[C@H]1CN([C@@H](C)CO)S(=O)(=O)c2ccc(C3=CCCC3)cc2O[C@@H]1CN(C)Cc1ccccc1`, the cytotoxicity (signal decrease) is 42.4% (active).

As for `C[C@@H]1CCCCO[C@H](CN(C)C(=O)NC2CCCCC2)[C@H](C)CN([C@H](C)CO)C(=O)c2cc(NS(=O)(=O)c3ccc(Cl)cc3)ccc2O1`, the cytotoxicity (signal decrease) was -21.2% (inactive).

Turning to `C[C@@H]1CN([C@@H](C)CO)C(=O)c2cc(NC(=O)Nc3cccc4ccccc34)ccc2O[C@H]1CN(C)Cc1ccc(Oc2ccccc2)cc1`, the cytotoxicity (signal decrease) was 18.9% (inactive).

Turning to `C[C@@H]1CCCCO[C@@H](CN(C)Cc2ccc(Cl)c(Cl)c2)[C@H](C)CN([C@H](C)CO)C(=O)c2cc(NC(=O)Nc3ccc(F)cc3)ccc2O1`, the cytotoxicity (signal decrease) is 3.22% (inactive).

Regarding `Cc1ccccc1S(=O)(=O)N1CC[C@H]2[C@H](CO)Nc3ccc(-c4cccc(F)c4)cc3[C@H]21`, the cytotoxicity (signal decrease) is 52.4% (active).

As to `CS(=O)(=O)N1[C@@H](C#N)[C@H](c2ccc(C#CC3CCCCC3)cc2)[C@@H]1CO`, the cytotoxicity (signal decrease) was 4.86% (inactive).

With `N#C[C@@H]1[C@@H](c2ccc(C#Cc3cccc(F)c3)cc2)[C@@H](CO)N1C(=O)C1CCC1`, the cytotoxicity (signal decrease) is 29.1% (inactive).

With `CC(C)C#Cc1ccc2c(c1)O[C@H](CN(C)Cc1ccccc1)[C@H](C)CN([C@@H](C)CO)S2(=O)=O`, the cytotoxicity (signal decrease) is 41.7% (active).

As for `CN1C(=O)c2cc(NC(=O)c3cnccn3)ccc2OC[C@@H]2O[C@H](CC(=O)N[C@@H]3CCN(Cc4ccccc4)C3)CC[C@@H]21`, the cytotoxicity (signal decrease) was -18.7% (inactive).

On to `C[C@@H]1CN([C@H](C)CO)S(=O)(=O)c2ccc(C3=CCCC3)cc2O[C@H]1CN(C)Cc1ccccc1F`, for which the cytotoxicity (signal decrease) is 32% (inactive).

As for `O=C(C1CC1)N1CCCCN2[C@H](CO)[C@H](c3ccc(-c4cccc(F)c4)cc3)[C@H]2C1`, the cytotoxicity (signal decrease) was 2.61% (inactive).

Regarding `C[C@@H]1CCCCO[C@@H](CN(C)S(=O)(=O)c2ccc(Cl)cc2)[C@H](C)CN([C@@H](C)CO)C(=O)c2cc(NC(=O)Cc3ccccc3)ccc2O1`, the cytotoxicity (signal decrease) was 0.0515% (inactive).

In the case of `C[C@H]1CN([C@@H](C)CO)C(=O)CCCn2cc(nn2)CO[C@H]1CN(C)C(=O)c1ccccc1`, the cytotoxicity (signal decrease) was 10.9% (inactive).

With `C[C@@H]1CCCCO[C@H](CN(C)C(=O)CCC(F)(F)F)[C@H](C)CN([C@H](C)CO)C(=O)c2cc(NS(C)(=O)=O)ccc2O1`, the cytotoxicity (signal decrease) was 5.17% (inactive).

Turning to `C[C@@H]1CN([C@@H](C)CO)C(=O)c2cc(NC(=O)Nc3cccc4ccccc34)ccc2O[C@@H](C)CCCCO[C@H]1CN(C)Cc1ccccc1`, the cytotoxicity (signal decrease) is 22.3% (inactive).

Regarding `C[C@H](CO)N1C[C@H](C)[C@H](CN(C)C(=O)Nc2ccc(C(F)(F)F)cc2)OCCCC[C@H](C)Oc2ccc(NC(=O)C3CCCCC3)cc2C1=O`, the cytotoxicity (signal decrease) is -27% (inactive).

As for `Cc1cccc(-c2ccc([C@@H]3[C@@H](CO)N4CCCCN(S(=O)(=O)c5cccs5)C[C@H]34)cc2)c1`, the cytotoxicity (signal decrease) was 42.5% (active).

For `CN(C)C(=O)c1ccc(-c2ccc3c(c2)[C@H]2[C@H](CCN2C(=O)c2ccc4c(c2)OCO4)[C@H](CO)N3)cc1`, the cytotoxicity (signal decrease) is -2.98% (inactive).

As for `C[C@H](CO)N1C[C@H](C)[C@H](CN(C)Cc2cccnc2)Oc2cc(C#CC3CCCC3)ccc2S1(=O)=O`, the cytotoxicity (signal decrease) was 32% (inactive).

`C[C@@H]1CN([C@@H](C)CO)C(=O)c2cc(NC(=O)C3CCCCC3)ccc2O[C@@H](C)CCCCO[C@H]1CN(C)Cc1ccncc1`: the cytotoxicity (signal decrease) is 2.54% (inactive).

In the case of `COCC(=O)N1CC[C@@H]2[C@@H](CO)Nc3ccc(-c4cccc(C#N)c4)cc3[C@@H]21`, the cytotoxicity (signal decrease) was 2.33% (inactive).

Turning to `COc1ccccc1C#Cc1ccc([C@@H]2[C@H](CO)N3CCCCN(C(=O)C4CCCC4)C[C@@H]23)cc1`, the cytotoxicity (signal decrease) is 53.5% (active).

As to `C[C@@H]1CN([C@@H](C)CO)C(=O)c2cc(NC(=O)Cc3ccccc3)ccc2O[C@@H]1CN(C)Cc1ccc(Oc2ccccc2)cc1`, the cytotoxicity (signal decrease) is 27.9% (inactive).

The values are drawn from PubChem BioAssay AID651742 (Broad Institute, 2012).
